The structures appear in SMILES notation. Entries with a potency or affinity are not part of this list. Activity calls are given as the source filed them. The rule behind the calls is not given here.

Data on 30 molecules can be found in PubChem BioAssay AID504942 (Broad Institute, 2011).

A short description of this test: HeLa cell cytotoxicity, dose response, cytotoxicity control, 48 h, plate reader, cherry-picks (AID 504942). To be noted: series mostly up to 38 µM.
Turning to `CCCNS(=O)(=O)c1ccc(OC)c(Cl)c1Cl`, the result was inactive.

With `Cn1cccc1C(C#N)c1ccccc1C#N` (stereo not given), the result was inactive.

For the molecule `N#CC(c1ccc(Cl)cc1)c1ccc(Cl)nn1` (stereo not given), the outcome was inactive.

Consider `Cc1cc(C)nc(N(C#N)Cc2ccccc2)n1`, for which the call was inactive.

For `COc1ccc(/C=C/C(=O)c2ccoc2)cc1`, the call was inactive.

`Cc1ccc(S(=O)(=O)NCCC(C)C)cc1[N+](=O)[O-]`: the outcome was inactive.

As to `COC(=O)c1cc(-c2ccc(OC)cc2)on1`, the outcome was inactive.

As for `Cc1cc(C)nc(N(C#N)Cc2cccc([N+](=O)[O-])c2)n1`, the outcome was inactive.

Consider `CCOC(=O)c1ccc(N2Cc3ccccc3C2=N)cc1`, for which the result was inactive.

With `Cc1cccc(NC(=O)Nc2cc(C)on2)c1`, the molecule was classed as inactive.

As for `CC(C)(C)NC(=O)c1cc(Cl)ccc1[N+](=O)[O-]`, the molecule was classed as inactive.

`COc1ccccc1C(C#N)c1cccc(Cl)n1` (stereo not given): the molecule was classed as inactive.

Consider `CSc1nnc(-c2ccc([N+](=O)[O-])cc2)o1`, for which the call was inactive.

Turning to `O=C1C2C(C(=O)N1Cc1ccco1)C1C=CC2C12CC2` (stereo not given), the outcome was inactive.

Regarding `O=[N+]([O-])c1ccc(N2CCCCC2)nc1`, the call was inactive.

In the case of `CCOC(=O)c1ccc(-c2ccc(C=O)o2)cc1`, the call was inactive.

Take `COC(=O)c1cc(-c2ccc(Br)cc2)on1`: the molecule was classed as inactive.

With `N#CC(c1ccc(Cl)cc1)c1cccc(Cl)n1` (stereo not given), the call was inactive.

`O=C(NCC1CC1)c1cc([N+](=O)[O-])cc([N+](=O)[O-])c1`: the molecule was called inactive.

`Clc1cccc(CNCCCSc2ncccn2)c1`: the outcome was inactive.

Consider `N#CCn1c(C2CCCCC2)nc2ccccc2c1=O`, for which the molecule was called inactive.

Turning to `CCOc1ccc(-n2cccc2C=O)cc1`, the call was inactive.

Consider `N#CC(c1cccc(Cl)c1)c1ncc(C(F)(F)F)cc1Cl` (stereo not given), for which the molecule was classed as inactive.

As to `N#CC(c1ccc(Cl)nn1)c1c(F)cccc1Cl` (stereo not given), the call was inactive.

Take `N#CC(c1ccc(Cl)cc1)c1ncc(C(F)(F)F)cc1Cl` (stereo not given): the outcome was inactive.

As for `CCOC(=O)c1cnc(-c2ccccc2)nc1N`, the outcome was inactive.

As for `CC(C)N=C(NC#N)SCc1ccccc1F`, the outcome was inactive.

For `CCC(C)NS(=O)(=O)c1ccc(OC)c(Cl)c1Cl` (stereo not given), the outcome was inactive.

Take `O=C1C2C3C=CC(C4CC34)C2C(=O)N1Cc1ccco1` (stereo not given): the result was inactive.

For the molecule `Cc1cc(NC(=O)c2c(F)c(F)c(F)c(F)c2F)no1`, the molecule was classed as inactive.
